The results in this text go back to article PMC11006913.

Common to all, as to test: PBM; 200 nM protein, PBS
Holding throughout (conditions): dsDNA, one strand shown

The target in assay [1] is NKX2-5 (Homo sapiens, UniProt P52952 125-210, R139K).
In assay [2] the target is NKX2-5 (Homo sapiens, UniProt P52952 125-210).
Assay [3] has as its target T1, NKX2-6 (Homo sapiens, UniProt A6NCS4 118-204, F151L).
T1 sequence: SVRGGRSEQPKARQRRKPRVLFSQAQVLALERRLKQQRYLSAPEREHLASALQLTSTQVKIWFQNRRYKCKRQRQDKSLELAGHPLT

Assay [4] has as its target PITX2 (Homo sapiens, UniProt Q99697 72-157).
The target in assay [5] is NKX3-2 (Homo sapiens, UniProt P78367 192-278, P234S).
For assay [6], the target named is NKX3-2 (Homo sapiens, UniProt P78367 192-278).
Sequence of NKX3-2 (Homo sapiens, UniProt P78367 192-278) (P78367 192-278): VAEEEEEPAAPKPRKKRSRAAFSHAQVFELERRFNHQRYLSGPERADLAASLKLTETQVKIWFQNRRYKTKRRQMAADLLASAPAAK

Sequence of NKX2-5 (Homo sapiens, UniProt P52952 125-210, R139K) (P52952 125-210 R139K): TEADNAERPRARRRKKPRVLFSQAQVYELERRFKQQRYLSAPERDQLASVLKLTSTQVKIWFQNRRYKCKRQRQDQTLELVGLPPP
Sequence of NKX2-5 (Homo sapiens, UniProt P52952 125-210) (P52952 125-210): as the sequence (P52952 125-210 R139K) above, with K15R counted along it
Sequence of NKX3-2 (Homo sapiens, UniProt P78367 192-278, P234S) (P78367 192-278 P234S): as the sequence (P78367 192-278) above, with P43S counted along it

Turning to CACTAAGC, the binding signal in assay [1] was 10.7 upbm affinity estimate (log intensity, higher = more binding, comparable within an allelic series); in assay [2], 10.6 upbm affinity estimate (log intensity, higher = more binding, comparable within an allelic series).
As for GCTGCGAC, the binding signal in assay [1] was 8.9 upbm affinity estimate (log intensity, higher = more binding, comparable within an allelic series); in assay [2], 8.94 upbm affinity estimate (log intensity, higher = more binding, comparable within an allelic series).
For the sequence CAAGTGCC, the binding signal was 12.3 upbm affinity estimate (log intensity, higher = more binding, comparable within an allelic series) in assay [1] and 10.6 upbm affinity estimate (log intensity, higher = more binding, comparable within an allelic series) in assay [3].
For CCCGAGGC, the binding signal was 9.04 upbm affinity estimate (log intensity, higher = more binding, comparable within an allelic series) in assay [1]; 8.01 upbm affinity estimate (log intensity, higher = more binding, comparable within an allelic series) in assay [4]; 10.3 upbm affinity estimate (log intensity, higher = more binding, comparable within an allelic series) in assay [5]; 9.06 upbm affinity estimate (log intensity, higher = more binding, comparable within an allelic series) in assay [2]; 10.4 upbm affinity estimate (log intensity, higher = more binding, comparable within an allelic series) in assay [6].
Consider ATAAGATG, for which the binding signal in assay [1] is 10.5 upbm affinity estimate (log intensity, higher = more binding, comparable within an allelic series); in assay [2] it was 10.6 upbm affinity estimate (log intensity, higher = more binding, comparable within an allelic series).
In the case of CGGACCCC, the binding signal in assay [1] was 9.12 upbm affinity estimate (log intensity, higher = more binding, comparable within an allelic series); in assay [2], 9.03 upbm affinity estimate (log intensity, higher = more binding, comparable within an allelic series).
As for CACAGCCG, the binding signal in assay [1] is 8.68 upbm affinity estimate (log intensity, higher = more binding, comparable within an allelic series); in assay [2] it was 8.68 upbm affinity estimate (log intensity, higher = more binding, comparable within an allelic series).
For the sequence ACGGTCCA, the binding signal in assay [1] was 8.85 upbm affinity estimate (log intensity, higher = more binding, comparable within an allelic series); in assay [5] it was 10.5 upbm affinity estimate (log intensity, higher = more binding, comparable within an allelic series); in assay [2], 8.85 upbm affinity estimate (log intensity, higher = more binding, comparable within an allelic series); in assay [6] it was 10.5 upbm affinity estimate (log intensity, higher = more binding, comparable within an allelic series).
As to AAGTAGGG, the binding signal in assay [1] is 10.9 upbm affinity estimate (log intensity, higher = more binding, comparable within an allelic series); in assay [2], 10.9 upbm affinity estimate (log intensity, higher = more binding, comparable within an allelic series).
Consider CTCATAAG, for which the binding signal in assay [1] was 10.8 upbm affinity estimate (log intensity, higher = more binding, comparable within an allelic series); in assay [2], 10.9 upbm affinity estimate (log intensity, higher = more binding, comparable within an allelic series).
As to CGCCAGGA, the binding signal in assay [1] is 8.64 upbm affinity estimate (log intensity, higher = more binding, comparable within an allelic series); in assay [2], 8.64 upbm affinity estimate (log intensity, higher = more binding, comparable within an allelic series).
On to ACTGGCCC, for which the binding signal is 8.91 upbm affinity estimate (log intensity, higher = more binding, comparable within an allelic series) in assay [1] and 8.87 upbm affinity estimate (log intensity, higher = more binding, comparable within an allelic series) in assay [2].
Consider CGGCGTAC, for which the binding signal is 8.9 upbm affinity estimate (log intensity, higher = more binding, comparable within an allelic series) in assay [1] and 8.89 upbm affinity estimate (log intensity, higher = more binding, comparable within an allelic series) in assay [2].
As for CCGCACGG, the binding signal in assay [1] was 8.63 upbm affinity estimate (log intensity, higher = more binding, comparable within an allelic series); in assay [2] it was 8.62 upbm affinity estimate (log intensity, higher = more binding, comparable within an allelic series).
On to CGCGAGCC, for which the binding signal in assay [1] was 8.97 upbm affinity estimate (log intensity, higher = more binding, comparable within an allelic series); in assay [2], 8.93 upbm affinity estimate (log intensity, higher = more binding, comparable within an allelic series).
Take AGTGCCTA: the binding signal was 11.2 upbm affinity estimate (log intensity, higher = more binding, comparable within an allelic series) in assay [1] and 11.1 upbm affinity estimate (log intensity, higher = more binding, comparable within an allelic series) in assay [2].
As to CCCTGGGC, the binding signal in assay [1] was 8.86 upbm affinity estimate (log intensity, higher = more binding, comparable within an allelic series); in assay [2], 8.96 upbm affinity estimate (log intensity, higher = more binding, comparable within an allelic series).
In the case of CACTACAC, the binding signal in assay [1] is 10.6 upbm affinity estimate (log intensity, higher = more binding, comparable within an allelic series); in assay [2], 10.7 upbm affinity estimate (log intensity, higher = more binding, comparable within an allelic series).
In the case of CCGTCCCG, the binding signal is 8.71 upbm affinity estimate (log intensity, higher = more binding, comparable within an allelic series) in assay [1] and 8.66 upbm affinity estimate (log intensity, higher = more binding, comparable within an allelic series) in assay [2].
As for CCCTTAAC, the binding signal in assay [1] is 10.9 upbm affinity estimate (log intensity, higher = more binding, comparable within an allelic series); in assay [2], 10.8 upbm affinity estimate (log intensity, higher = more binding, comparable within an allelic series).
Take CACAGCCC: the binding signal in assay [1] was 9.06 upbm affinity estimate (log intensity, higher = more binding, comparable within an allelic series); in assay [2], 9.02 upbm affinity estimate (log intensity, higher = more binding, comparable within an allelic series).
On to AGGCGAGC, for which the binding signal in assay [1] was 9.02 upbm affinity estimate (log intensity, higher = more binding, comparable within an allelic series); in assay [2] it was 8.95 upbm affinity estimate (log intensity, higher = more binding, comparable within an allelic series).
Consider CCGGGCCA, for which the binding signal was 9.01 upbm affinity estimate (log intensity, higher = more binding, comparable within an allelic series) in assay [1] and 8.94 upbm affinity estimate (log intensity, higher = more binding, comparable within an allelic series) in assay [2].
On to AACGTGGG, for which the binding signal in assay [1] is 8.65 upbm affinity estimate (log intensity, higher = more binding, comparable within an allelic series); in assay [2] it was 8.69 upbm affinity estimate (log intensity, higher = more binding, comparable within an allelic series).
In the case of CGGTTTGC, the binding signal was 8.63 upbm affinity estimate (log intensity, higher = more binding, comparable within an allelic series) in assay [1] and 8.59 upbm affinity estimate (log intensity, higher = more binding, comparable within an allelic series) in assay [2].
As for AAAGTGCC, the binding signal is 11.6 upbm affinity estimate (log intensity, higher = more binding, comparable within an allelic series) in assay [1] and 11.7 upbm affinity estimate (log intensity, higher = more binding, comparable within an allelic series) in assay [2].
With CCCTTGAC, the binding signal in assay [1] is 11.1 upbm affinity estimate (log intensity, higher = more binding, comparable within an allelic series); in assay [2], 11.1 upbm affinity estimate (log intensity, higher = more binding, comparable within an allelic series).
Regarding CTGCCGCC, the binding signal in assay [1] is 8.73 upbm affinity estimate (log intensity, higher = more binding, comparable within an allelic series); in assay [2] it was 8.63 upbm affinity estimate (log intensity, higher = more binding, comparable within an allelic series).
